From PubChem
Rows were chosen to be rich in hits. Some 6.6% of all compounds tested hit in one or more screens of this group.
RGS4 inhibitor: human RGS4 inhibition; Transcreener GDP fluorescence polarization, RGS4-accelerated GTP hydrolysis; Potency, µM (top dose mostly 114 µM), actives largely listed as inhibitors; 0.039% of 390,000 active; further: nearly all actives have a fitted effect of over 75% in size
Target sequence (P49798 whole entry, looked up): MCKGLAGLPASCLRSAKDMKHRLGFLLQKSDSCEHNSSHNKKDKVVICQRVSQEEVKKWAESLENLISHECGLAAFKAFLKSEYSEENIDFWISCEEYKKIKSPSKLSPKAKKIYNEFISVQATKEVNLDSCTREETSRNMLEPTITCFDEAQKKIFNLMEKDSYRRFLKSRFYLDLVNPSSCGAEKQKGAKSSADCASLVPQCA
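MLSMR compounds (23 nl, pin-transferred) preincubated 10 min at room temperature with a 500nM (2x) first reagent, then RGS4 at 900nM (2x) plus Transcreener GDP mix added; fluorescence polarization (620/688 nm) read before and after 90 min at 30 °C.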
KB-V1 MDR tox: KB-V1 MDR subline cytotoxicity; KB-V1 MDR cells viability, CellTiter-Glo, 72 h; Potency, µM (highest dose often 46.1 µM), hits mostly cytotoxic; 3.4% of 400,000 active; further: nearly all actives have a fitted effect of over 60% in size
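Cytotoxicity via CellTiter-Glo luminescence after 72 h compound exposure at 37 degrees C. Cells: drug-selected KB-V1 line, DMEM phenol-red free plus 10% FBS. Compounds tested at multiple concentrations; normalized data fitted to concentration-effect curves.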
KB-3-1 cytotox: KB-3-1 parental cell cytotoxicity; KB-3-1 viability, CellTiter-Glo ATP luminescence, 72 h; 1.4% of 400,000 active; Potency, µM (top dose mostly 46.1 µM), usual class: cytotoxic; further: nearly all actives have a fitted effect of over 60% in size
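KB-3-1 cells, DMEM (no phenol red) + 10% FBS; compound by pin transfer, 72 h, 37 °C. Readout: CellTiter-Glo luminescence after 10 min. Data normalized, curve-fitted.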
MCF10A rerep: inducers of DNA re-replication in MCF 10A breast cells; MCF 10A DNA re-replication, Hoechst nuclear intensity, 48 h; 2.9% of 350,000 active; AID 624296; Potency, µM (titrated, usually from 46.1 µM), actives largely listed as activators; further: nearly all actives have a fitted effect of over 50% in size
TSG101-PTAP inh: blocks PTAP/TSG101 interaction to inhibit HIV-1 budding; Q99816; Fluorescence polarization, FITC-PTAP peptide / Tsg101 binding; Potency, µM (titrated, usually from 115 µM), actives largely listed as inhibitors; 340,000 tested, under 10 active; active means well fitted inhibition curve with a large enough effect in the main read-out, with a control signal flat, not every such curve was filed as active; inconclusive means small, poorly fitted or top-dose-only effect, or effect the other way, or a change in a side signal; inactive means no such curve, though single readings can be large or run the other way
Target sequence (Q99816 whole entry, looked up): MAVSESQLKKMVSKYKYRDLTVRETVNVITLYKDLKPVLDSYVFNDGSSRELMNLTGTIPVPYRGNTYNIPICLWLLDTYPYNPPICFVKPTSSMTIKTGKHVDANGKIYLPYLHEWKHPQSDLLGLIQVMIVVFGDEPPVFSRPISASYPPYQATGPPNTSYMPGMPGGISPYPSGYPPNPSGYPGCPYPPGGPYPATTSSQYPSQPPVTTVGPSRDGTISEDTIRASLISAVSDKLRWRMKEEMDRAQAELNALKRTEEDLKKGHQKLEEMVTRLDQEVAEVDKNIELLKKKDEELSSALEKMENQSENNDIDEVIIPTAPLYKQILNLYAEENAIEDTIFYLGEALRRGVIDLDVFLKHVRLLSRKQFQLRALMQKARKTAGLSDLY
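Steps: Tsg101 binding domain dispensed (10 uM final), compounds pinned in DMSO, FITC-labeled PTAP-motif peptide added (50 nM final); after 20 min binding at room temperature, polarization measured.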
SW480 rerep: DNA re-replication induction in SW480 cells. SW480 DNA re-replication, Hoechst DNA content imaging, 48 h. Potency, µM (doses to about 46.1 µM), hits mostly activators. 1.8% of 340,000 active. AID 624297; further: nearly all actives have a fitted effect of over 55% in size
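Compounds, transferred as 23 nL by pin tool, were incubated with cells for 48 hr; DNA content per nucleus was then quantified by Hoechst staining and fluorescence plate imaging.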
A number is an active result; n = inactive; u = inconclusive; x = no result shown; [ ] = dose if it differs, or a comment. Unless noted, the call rests on the fitted dose curve; in most records, active means well fitted curve in the direction sought with a large enough effect; inconclusive means small, poorly fitted or top-dose-only effect, or another doubt; inactive means no such curve, though single readings can be large; an effect the other way counts as inactive or inconclusive.

SMILES	RGS4 inhibitor	KB-V1 MDR tox	KB-3-1 cytotox	MCF10A rerep	TSG101-PTAP inh	SW480 rerep
COc1ccc(-c2cc(C(F)(F)F)nc(SCC(=O)NCc3cnn(C)c3C)n2)cc1OC	n	9.2µM	u	n	n	n
CN(Cc1c(F)cccc1Cl)c1nnnn1-c1ccccc1	n	21µM	n	n	n	n
COc1ccc(CC(=O)NCC(c2cccs2)S(=O)(=O)c2ccc(Cl)cc2)cc1 (centres undefined)	n	x	x	x	x	x
Cc1oc(-c2ccc(C(=O)N(C)Cc3ccccc3)cc2)nc1CN1CCc2ccccc21	n	13µM	15µM	x	x	x
O=C(Nc1cccc(-c2csc(Nc3cccc(C(F)(F)F)c3)n2)c1)c1cc([N+](=O)[O-])cc(C(F)(F)F)c1	n	n	n	u	n	u
CC(C)(C)c1cc(CN(CCO)CCO)c(O)c(C(C)(C)C)c1	n	n	n	u	n	n
CCn1cc(C(=O)O)c(=O)c2cc(F)c(N/N=C/c3ccccc3[N+](=O)[O-])cc21	n	13µM	n	n	n	n
COc1ccc2nc(NC(=O)c3ccc(S(=O)(=O)N4CCCC(C)C4)cc3)sc2c1 (centres undefined)	n	n	n	x	x	x
Cc1ccc(NC(=O)Cn2c(=O)cc(-c3ccccc3)c3c(C)nn(C)c32)c(Cl)c1	n	n	n	x	x	x
CCc1ccc(S(=O)(=O)NCc2ccc3c(c2)CCN3C(=O)c2ccc(C)cc2)cc1	n	x	x	x	x	x
CCOC(=O)c1c(CN2CCOCC2)n(-c2ccccc2)c2cc(Br)c(OC)cc12	n	18µM	u	23µM	n	u
O=C(C=Cc1ccccc1)c1cc(Br)ccc1O	n	n	n	u	n	u
CCc1cccc(OCC(=O)Nc2cc(Cl)ccc2-n2cncn2)c1	n	n	n	u	n	4.6µM
Cc1[nH]c(=S)[nH]c(=O)c1Cc1c(O)ccc2ccccc12	n	n	n	n	n	n
COc1ccc(NC(=O)CSc2nnc(Cc3cccs3)n2-c2ccc(C)cc2)cc1	n	n	n	n	n	n
N#Cc1c(N)nc2c(c1-c1ccccc1)CCC2	n	10µM	u	u	n	u
O=C(NCCc1ccc(Cl)cc1)c1ccc2c(c1)OCCO2	n	n	n	n	n	n
Cc1ccc(CNC(=O)CCN2C(=O)C(C)Oc3ccc(C)cc32)cc1 (centres undefined)	n	n	n	x	x	x
Cc1c(C(=O)NCCSCc2ccc(Cl)cc2Cl)cccc1[N+](=O)[O-]	n	26µM	u	u	n	n
COc1ccc(/C=C/c2nc3cc(-c4ccccc4)ccc3o2)cc1O	n	u	u	5.8µM	n	18µM
COc1ccc(OCC(=O)N(Cc2cccc(OC)c2)C2CCS(=O)(=O)C2)cc1 (centres undefined)	n	n	n	x	x	x
COc1ccc(-c2cc(C(F)(F)F)nc(S(=O)(=O)CCCC(=O)Nc3cc(C)on3)n2)cc1OC	n	n	n	3.66µM	n	u
Cc1nnc(SCC(=O)NC(=O)Nc2ccc3c(c2)OCCO3)s1	n	n	n	n	n	n
CCOC(=O)N1CCC(NC(=O)c2cc(S(=O)(=O)N3CCOCC3)ccc2F)CC1	n	n	n	n	n	n
COCCCNC(=O)/C(C#N)=C/c1cccc(NC(=O)c2ccccc2Cl)c1	n	u	n	n	n	1.6µM
SMILES	RGS4 inhibitor	KB-V1 MDR tox	KB-3-1 cytotox	MCF10A rerep	TSG101-PTAP inh	SW480 rerep
O=C(c1cccc(F)c1)N1CCc2ccccc21	n	n	n	0.18µM	n	n
Cn1c(N)c(C(=O)COC(=O)c2ccccc2C(=O)c2ccc(Cl)c([N+](=O)[O-])c2)c(=O)n(C)c1=O	n	n	u	12µM	n	u
O=C(NCc1cccnc1)NC(=O)c1ccc(Cl)cc1	n	n	n	n	n	n
Cn1c(NCc2ccco2)nc2c1c(=O)n(Cc1ccc(Cl)cc1Cl)c(=O)n2C	n	n	n	u	n	16µM
Cc1ccc(Cl)cc1NC(=O)NCc1cccnc1	n	n	n	n	n	18µM
N=c1oc2cc(O)ccc2cc1C(=O)Nc1ccc(Br)cc1	n	18µM	23µM	5.2µM	n	1.6µM
COc1ccc(C2C=C(C34CC5CC(CC(C5)C3)C4)NC(=S)N2)cc1OC (centres undefined)	n	18.4µM	n	n	n	u
CCOC(=O)c1sc(NNC(=O)c2ccc(C)cc2)nc1C	n	n	n	25.9µM	n	n
O=C(NCC1CCCO1)c1cc2ccccc2nc1Cl (centres undefined)	n	n	n	0.73µM	n	n
O=C(COC(=O)CNC(=O)C1CCCCC1)NC1CCCC1	n	u	u	x	x	x
COc1ccc(-n2nc(C(=O)NCCc3ccc(OC)c(OC)c3)c3c4ccccc4n(C)c3c2=O)cc1	n	x	x	x	x	x
Nc1nn(-c2ccccc2)c(N)c1N=Nc1cccc(F)c1	n	u	5.8µM	3.66µM	n	5.8µM
Cc1ccc(NC(=O)C(OC(=O)c2ccc(F)cc2)c2ccccc2)cc1Cl (centres undefined)	n	n	n	n	n	n
O=C(NNS(=O)(=O)c1ccc(Cl)cc1)NC1CCCCC1	n	n	n	n	n	n
Cc1nn(C)c(C)c1S(=O)(=O)N(CC(=O)N1CCN(c2ccccc2)CC1)c1ccc(C(C)C)cc1	n	n	n	x	x	x
O=C(CCS(=O)(=O)c1ccc(Cl)cc1)Nc1cccc(S(=O)(=O)N2CCCCCC2)c1	n	21µM	n	n	n	n
CCOc1cc([N+](=O)[O-])cc(/C=N/NC(=O)c2c(-c3ccccc3)noc2C)c1O	n	u	u	n	n	8.2µM
COc1ccc(C(C(=O)NC2CCCCC2)N(C(=O)CCl)c2cccc(Cl)c2)cc1 (centres undefined)	n	16µM	18µM	21µM	n	u
CCCCOC(=O)c1ccc(NC(=O)c2ccoc2C)cc1	n	10µM	n	u	n	n
CCc1ccc(OCC(=O)c2c(O)c3ccccc3oc2=O)cc1	n	n	n	u	n	n
COc1ccc(OC)c(CNc2ncnc3onc(-c4ccc(Cl)cc4)c23)c1	n	8.2µM	5.8µM	x	x	x
CC(C)(C)C(=O)Nc1c(C(=O)N2CCN(c3ccc(F)cc3)CC2)oc2ccccc12	n	n	n	x	x	x
COC(=O)C1C=CC(OC2OC(COC(C)=O)C(OC(C)=O)C(OC(C)=O)C2OC(C)=O)n2c(=O)n(-c3ccccc3)c(=O)n21 (centres undefined)	n	5.17µM	u	1.64µM	n	u
CCc1cccc(C)c1NC(=O)C(CC)n1ncn2c(cc3cc(C)ccc32)c1=O (centres undefined)	n	n	n	x	x	x
COc1ccc(C(=O)NCCN2C(=O)S/C(=C\c3cccnc3)C2=O)c(OC)c1OC	n	15µM	n	n	n	n
